The values below come from PubChem BioAssay (NCATS).

The structures appear in SMILES notation. Several values for one entry are separate records, joined by “and”; a condition that tells them apart may be missing. Equal values may be shown once. Records with an inconclusive call do not appear. Activity calls are given as the source filed them. Unless noted, calls come from the whole dose curve; as a rule, active = well fitted curve in the direction sought with a large enough effect; inconclusive = small, poorly fitted or top-dose-only effect, or another doubt; inactive = no such curve, though single readings can be large; an effect the other way counts as inactive or inconclusive. Peptide text beside a SMILES is read from it.

Test [1] concerns the target Peroxisome proliferator-activated receptor alpha (Homo sapiens) (UniProt Q07869). In words: qHTS assay for small molecule agonists of the peroxisome proliferator-activated receptor alpha (PPARalpha) signaling pathway (AID 651778). Note: % of control where 0% means no effect. To be noted: PathHunter PPARalpha complementation, chemiluminescence, 6 h; stronger effect = higher value. The method, boiled down:
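Chemiluminescence from complemented enzyme reported PPARalpha activation in cells after 6 hr of compound treatment at 37 C. The detection reagent was incubated for 60 min at room temperature, and compounds were scored as agonists.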
Background: qHTS replaces the single test concentration by a dilution series.

Test [2] deals with Arylsulfatase A (Homo sapiens) (UniProt P15289). Description: qHTS screen for enhancers of Arylsulfatase A (ASA1): LOPAC Validation Assay (AID 720538). The method, boiled down: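 SV40-transformed skin fibroblasts from an MLD patient (ASA-I179S) were treated with compounds for 48h at 37 degree C, then lysed with 0.5mM pNCS final substrate for 14h at room temperature; NaOH stop, fluorescence read (Ex=525 nm; Em=598 nm).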

The nature of test [3]: qHTS for compounds that reverse cellular toxicity of Amyloid beta (A-beta) peptide in yeast: LOPAC Validation Assay (AID 720559).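 Note: plate controls were DMSO for no effect and equimolar ferric chloride plus clioquinol rescue for full effect.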 The procedure, abridged: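 Yeast cells expressing toxic A-beta were combined with pinned compounds in growth medium and incubated 48 hr at 30 C. Growth was read as absorbance at 600 nm and normalized to DMSO and to an equimolar FeCl3/clioquinol positive control.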

A short description of test [4]: qHTS for Activators of Parkin Expression: LOPAC Validation Assay (NLuc Reporter) (AID 720572). The procedure, abridged: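 Compound effects on Parkin promoter activity were measured as NanoLuc luminescence after 24 h at 37 C. The neuronal reporter line also carried FLuc, which was read first. LOPAC compounds were tested at 7 concentrations, with normalization to DMSO (0%) and positive control (100%).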

Test [5] can be described thus: qHTS for Activators of Parkin Expression: LOPAC Validation Assay (FLuc Reporter) (AID 720573; note: potency is the fitted concentration of half-maximal effect). The procedure, abridged: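 Neuronal cell line stably carrying FLuc/NLuc coincidence reporter under Parkin promoter; cells plated 24 h, then compounds added in 7-point dose response for 24 h at 37 C. FLuc luminescence read; normalized to DMSO and positive control (100%).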

The nature of test [6]: qHTS assay for small molecule agonists of the antioxidant response element (ARE) signaling pathway measured by Nrf2-dependant transcriptional activity (AID 720636; active = well fitted curve in the direction sought with a large enough effect in the repeat runs; an effect the other way counts as inactive or inconclusive;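 note: HepG2 cells with an ARE-driven luciferase reporter; % of control where 0% means no effect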). The procedure, abridged:
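In HepG2 cells engineered with an Nrf2-responsive luciferase gene, ARE induction was quantified as luminescence after 16 hr compound treatment at 37 C.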

A short description of test [7]: qHTS assay for small molecule agonists of the antioxidant response element (ARE) signaling pathway measured by Nrf2-dependant transcriptional activity - cell viability counter screen (AID 720653; active = well fitted curve in the direction sought with a large enough effect in the repeat runs; an effect the other way counts as inactive or inconclusive; note: % is set by controls: 0 for no effect and ±100 for the full control effect). The following applies: ARE-bla HepG2 viability, CellTiter-Glo ATP luminescence, 16 h; max response: stronger effect = lower value. The procedure, abridged: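 Cytotoxicity counter screen: intracellular ATP quantified by CellTiter-Glo luminescence in the same ARE-bla HepG2 plates, after 16 h compound exposure and a 2 h beta-lactamase substrate step.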

Test [8] addresses T1, Hexokinase-4 (Homo sapiens) + Glucokinase regulatory protein (Homo sapiens) (UniProt P35557+Q14397). In words: qHTS assay for inhibitors of recombinant human GCK-GKRP interaction: Diaphorase-coupled assay (AID 743205). The procedure, abridged:
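GST-GCK (10 nM) with FLAG-GKRP (10 nM), 5 mM glucose and 0.4 mM ATP in pH 7.6 Hepes; compounds preincubated 20 min with substrate. G6PDH/diaphorase coupling converts resazurin to resorufin, read kinetically (ex 525/em 590 nm) for 30 min.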

In test [9] the target is T1, Hexokinase-4 (Homo sapiens) + Glucokinase regulatory protein (Homo sapiens). Description: qHTS assay for inhibitors of recombinant human GCK-GKRP interaction: ADP-Glo assay (AID 743206).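 Note: plate controls were DMSO plus enzyme for no effect and no enzyme for full effect.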 The method, boiled down: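 Pin-transferred compounds meet a 15 nM GST-GCK/15 nM FLAG-GKRP/2 uM S6P mix (dispense concentrations). ATP is then added to 0.4 mM final with 5 mM glucose, and the reaction runs 60 min at room temperature. ADP is quantified luminescently.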

Test [10] is described as follows: qHTS Assay for Identifying Gametocytocidal Compounds (AID 743244).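 For max response: % is set by controls: 0 for no effect and ±100 for the full control effect; actives lower the fluorescent signal which means gametocytes are killed.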 Note: potency is the fitted concentration of half-maximal effect. To be noted: P. falciparum 3D7 stage III-V gametocytes, alamarBlue, 72 h; max response: stronger effect = lower value. The procedure, abridged:
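Late gametocytes (III–V), P. falciparum 3D7; 72 h drug, then 24 h alamarBlue; resazurin reduction read by fluorescence.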

The nature of test [11]: qHTS assay for cell viability of HEK293 cells (AID 743288). Note: % is set by controls: 0 for no effect and ±100 for the full control effect; nearly all actives have a fitted effect of over 50% in size. To be noted: ATP luminescence (CellTiter-Glo), 18 h; max response: stronger effect = lower value. The procedure, abridged:
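After 18 h compound exposure at 37 C, parental HEK293 cells (2,000/well) are lysed with CellTiter-Glo and luminescence is read following 30 min at room temperature.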

Test [12] is described as follows: qHTS assay for cell viability of the p53RE-bla HCT-116 cell line (AID 743292). Note: % is set by controls: 0 for no effect and ±100 for the full control effect; nearly all actives have a fitted effect of over 55% in size. The method, boiled down: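 Intracellular ATP of p53RE-bla HCT-116 cells measured by luciferase luminescence following 16 h compound incubation at 37 C; DMSO-only wells served as vehicle controls.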
Test [13] can be described thus: qHTS profiling of the MIPE4 collection as inhibitors of Plasmodium falciparum (3D7) proliferation (AID 743344; call rule not given here;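 note: scaled between DMSO vehicle wells and 0.29 µM artemisinin as full inhibition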). To be noted: P. falciparum 3D7 in erythrocytes, SYBR Green DNA fluorescence, 72 h; at 28.5 µM (top of the series) unless noted. The method, boiled down: (§1)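 Parasite DNA was quantified by SYBR Green I fluorescence (ex 485, em 535 nm) after overnight lysis in saponin/Triton buffer at room temperature. Cultures at 0.3% parasitemia and 2.5% hematocrit were first exposed to compound for 72 h at 37 C; signals were normalised to artemisinin (0.29 uM) and vehicle wells.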

Test [14] concerns the target Tyrosine-protein kinase Yes (Homo sapiens) (UniProt P07947). Description: qHTS for small molecule inhibitors of Yes1 kinase: Primary Screen (AID 686947). Note: nearly all actives have a fitted effect of over 60% in size. Note: potency is the fitted concentration of half-maximal effect. The method, boiled down:
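In this qHTS format, inhibition is expressed relative to DMSO controls with enzyme (maximum) and without enzyme (minimum). The 60 min room-temperature reaction uses 0.1 mM ATP, with ADP detected by luminescence.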

Test [15] addresses T1, Hexokinase-4 (Homo sapiens) + Glucokinase regulatory protein (Homo sapiens). In words: qHTS assay for inhibitors of recombinant human GCK-GKRP interaction: HTRF assay (AID 743207).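 Note: 0% = DMSO with GCK present and -100% = DMSO wells lacking GCK.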 The method, boiled down:
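GST-GCK and FLAG-GKRP (5 nM each) were combined with 2 uM S6P in pH 7.1 Hepes/MgCl2/KCl/DTT buffer, then compound and anti-FLAG XL665/anti-GST K antibodies were added. After 60 min at room temperature, HTRF 665/615 nm emission was read.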

Test [16] concerns the target Nuclear receptor ROR-gamma (Homo sapiens) (UniProt P51449). In words: qHTS assay for small molecule antagonists of the retinoid-related orphan receptor gamma (ROR-gamma) signaling pathway (AID 651802).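 Note: CHO cells with doxycycline-induced ROR-gamma expression; luciferase reporter luminescence driven by ROR response element; % is set by controls: 0 for no effect and ±100 for the full control effect; nearly all actives have a fitted effect of over 60% in size.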 The procedure, abridged:
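Luciferase read-out: ONE-Glo luminescence after 30 min at room temperature, following 16hr doxycycline induction at 37C, 5% CO2 of CHO cells with TET-inducible ROR and RORE-LUC reporter; decreased luminescence = reduced reporter activity.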

Test [17] in a line: qHTS assay for small molecule antagonists of the retinoid-related orphan receptor gamma (ROR-gamma) signaling pathway - cell viability counter screen (AID 720652; active = well fitted curve in the direction sought with a large enough effect in the repeat runs; an effect the other way counts as inactive or inconclusive;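 note: CHO reporter cells with doxycycline-induced ROR-gamma expression; compound exposure lasted 16 hr before ATP read; % is set by controls: 0 for no effect and ±100 for the full control effect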). The procedure, abridged:
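CHO RORE-LUC/TET-ROR line, 1,000 cells/well, 37 C 5% CO2 5 hr; cpd or DMSO + doxycycline induction, 16 hr. CellTiter-Glo, 30 min RT, luminescence = ATP content.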

Test [18] is described as follows: qHTS profiling for inhibitors of Plasmodium falciparum (3D7) proliferation (AID 743322; call rule not given here;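 note: infected erythrocytes exposed to compound for 72 h before lysis; 100% = DMSO vehicle wells and 0% = 0.29 µM artemisinin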). To be noted: P. falciparum 3D7 proliferation; at 28.7 µM (top of the series) unless noted. The procedure, abridged: as §1
Test [19] can be described thus: qHTS profiling for inhibitors of Plasmodium falciparum (DD2) proliferation (AID 743323; call rule not given here). To be noted: lower = more inhibition; at 28.7 µM (top of the series) unless noted. The method, boiled down:
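P. falciparum Dd2-infected erythrocytes (0.3% parasitemia, 2.5% hematocrit) exposed 72 h at 37 C, 5% CO2. Lysis with SYBR Green, overnight at room temperature, fluorescence 485/535 nm; normalized to 0.29 uM artemisinin and DMSO.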

Test [20] can be described thus: qHTS profiling for inhibitors of Plasmodium falciparum (HB3) proliferation (AID 743324).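 Note: 100% = DMSO vehicle wells and 0% = artemisinin-treated control wells.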 The following applies: Plasmodium falciparum HB3 blood-stage proliferation; at 28.7 µM (top of the series) unless noted. The method, boiled down:
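SYBR Green fluorescence (485 ex/535 em) of lysed cultures, incubated overnight at room temperature in the dark, quantifies parasite DNA. Infected erythrocytes at 0.3% parasitemia and 2.5% hematocrit were exposed 72 h; values normalized to DMSO and 0.29 uM artemisinin controls.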

Sequence of Peroxisome proliferator-activated receptor alpha (Homo sapiens) (Q07869 whole entry, looked up): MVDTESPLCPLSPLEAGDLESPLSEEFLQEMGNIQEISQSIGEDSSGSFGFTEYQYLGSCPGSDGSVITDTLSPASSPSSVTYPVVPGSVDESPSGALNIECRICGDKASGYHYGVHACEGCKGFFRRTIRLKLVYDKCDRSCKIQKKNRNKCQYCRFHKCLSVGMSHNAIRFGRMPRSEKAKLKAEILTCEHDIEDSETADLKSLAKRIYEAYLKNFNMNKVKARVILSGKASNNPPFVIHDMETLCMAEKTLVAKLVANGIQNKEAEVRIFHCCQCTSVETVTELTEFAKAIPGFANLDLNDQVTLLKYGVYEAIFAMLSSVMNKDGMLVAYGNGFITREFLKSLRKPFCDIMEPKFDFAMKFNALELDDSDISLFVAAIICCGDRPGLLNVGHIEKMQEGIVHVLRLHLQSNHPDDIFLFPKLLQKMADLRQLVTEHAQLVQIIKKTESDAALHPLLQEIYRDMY
Sequence of Arylsulfatase A (Homo sapiens) (P15289 whole entry, looked up): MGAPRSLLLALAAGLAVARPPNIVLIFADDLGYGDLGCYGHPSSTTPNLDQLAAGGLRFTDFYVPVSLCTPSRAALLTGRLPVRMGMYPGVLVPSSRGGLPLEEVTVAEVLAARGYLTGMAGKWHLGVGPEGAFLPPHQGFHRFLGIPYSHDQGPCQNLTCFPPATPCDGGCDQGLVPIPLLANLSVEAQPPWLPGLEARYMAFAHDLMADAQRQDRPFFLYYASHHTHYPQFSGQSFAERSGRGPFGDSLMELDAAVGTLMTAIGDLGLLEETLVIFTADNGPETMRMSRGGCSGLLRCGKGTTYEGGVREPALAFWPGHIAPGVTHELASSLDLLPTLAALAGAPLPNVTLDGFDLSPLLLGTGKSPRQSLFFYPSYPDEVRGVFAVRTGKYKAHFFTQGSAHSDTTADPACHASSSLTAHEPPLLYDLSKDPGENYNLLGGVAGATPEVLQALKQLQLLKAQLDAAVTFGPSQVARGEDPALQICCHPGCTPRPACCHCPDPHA
Sequence of Tyrosine-protein kinase Yes (Homo sapiens) (P07947 whole entry, looked up): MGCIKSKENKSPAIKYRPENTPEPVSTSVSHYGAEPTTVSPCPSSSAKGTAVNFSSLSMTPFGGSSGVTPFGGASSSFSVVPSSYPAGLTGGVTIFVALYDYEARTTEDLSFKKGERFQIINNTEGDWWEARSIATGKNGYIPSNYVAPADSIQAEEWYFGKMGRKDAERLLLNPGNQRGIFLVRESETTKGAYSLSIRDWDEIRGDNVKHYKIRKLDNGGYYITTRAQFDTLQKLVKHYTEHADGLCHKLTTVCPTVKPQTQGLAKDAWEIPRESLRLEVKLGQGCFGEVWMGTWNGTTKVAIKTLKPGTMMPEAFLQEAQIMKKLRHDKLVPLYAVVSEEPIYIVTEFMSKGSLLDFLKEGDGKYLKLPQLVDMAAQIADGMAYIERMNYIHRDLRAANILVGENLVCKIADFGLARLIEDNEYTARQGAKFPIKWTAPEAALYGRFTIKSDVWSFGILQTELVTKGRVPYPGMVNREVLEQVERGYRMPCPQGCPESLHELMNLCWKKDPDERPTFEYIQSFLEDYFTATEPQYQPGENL
T1 sequence (P35557 whole entry, looked up): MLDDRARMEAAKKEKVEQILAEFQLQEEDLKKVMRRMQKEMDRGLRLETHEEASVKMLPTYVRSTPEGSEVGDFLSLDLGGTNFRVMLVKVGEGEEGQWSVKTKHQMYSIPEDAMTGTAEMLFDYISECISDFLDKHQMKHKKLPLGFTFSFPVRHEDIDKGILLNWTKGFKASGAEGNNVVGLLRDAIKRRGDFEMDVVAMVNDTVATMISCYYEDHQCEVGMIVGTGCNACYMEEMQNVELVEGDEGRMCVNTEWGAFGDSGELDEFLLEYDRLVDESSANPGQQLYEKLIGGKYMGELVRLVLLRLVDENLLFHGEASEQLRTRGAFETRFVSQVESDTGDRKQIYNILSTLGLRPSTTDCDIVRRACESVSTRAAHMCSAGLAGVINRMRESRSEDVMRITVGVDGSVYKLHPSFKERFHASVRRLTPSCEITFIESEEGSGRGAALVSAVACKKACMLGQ
T1 sequence (Q14397 whole entry, looked up): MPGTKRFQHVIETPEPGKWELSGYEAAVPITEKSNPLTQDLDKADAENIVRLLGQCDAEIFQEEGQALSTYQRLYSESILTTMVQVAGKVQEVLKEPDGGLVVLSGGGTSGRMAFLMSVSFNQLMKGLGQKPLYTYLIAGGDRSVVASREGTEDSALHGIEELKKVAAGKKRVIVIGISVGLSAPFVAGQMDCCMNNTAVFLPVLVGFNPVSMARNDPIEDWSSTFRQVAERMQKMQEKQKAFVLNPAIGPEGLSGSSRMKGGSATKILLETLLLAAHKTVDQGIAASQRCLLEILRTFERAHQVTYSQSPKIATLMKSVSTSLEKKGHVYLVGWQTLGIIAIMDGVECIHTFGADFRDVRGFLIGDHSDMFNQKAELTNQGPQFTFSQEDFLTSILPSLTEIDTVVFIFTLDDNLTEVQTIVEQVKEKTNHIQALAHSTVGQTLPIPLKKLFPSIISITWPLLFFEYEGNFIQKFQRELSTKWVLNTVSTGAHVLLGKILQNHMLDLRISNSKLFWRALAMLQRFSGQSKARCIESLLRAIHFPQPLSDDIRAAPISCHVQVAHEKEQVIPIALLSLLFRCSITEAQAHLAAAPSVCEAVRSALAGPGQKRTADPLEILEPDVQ
Sequence of Nuclear receptor ROR-gamma (Homo sapiens) (P51449 whole entry, looked up): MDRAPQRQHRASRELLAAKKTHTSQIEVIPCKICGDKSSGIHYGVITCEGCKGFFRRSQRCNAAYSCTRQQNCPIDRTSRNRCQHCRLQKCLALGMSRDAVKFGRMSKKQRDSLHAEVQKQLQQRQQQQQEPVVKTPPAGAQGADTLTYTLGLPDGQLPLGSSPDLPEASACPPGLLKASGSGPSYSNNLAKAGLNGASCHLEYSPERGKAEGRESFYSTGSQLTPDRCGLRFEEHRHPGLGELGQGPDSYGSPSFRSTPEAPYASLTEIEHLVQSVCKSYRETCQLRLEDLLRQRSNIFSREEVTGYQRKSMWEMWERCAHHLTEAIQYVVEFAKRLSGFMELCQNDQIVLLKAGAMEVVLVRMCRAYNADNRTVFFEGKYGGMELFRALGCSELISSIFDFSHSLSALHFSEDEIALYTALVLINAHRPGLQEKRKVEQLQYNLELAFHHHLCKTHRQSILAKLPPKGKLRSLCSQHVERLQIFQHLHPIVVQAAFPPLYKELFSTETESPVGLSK

Take `O=c1c(O)c(-c2ccc(O)cc2O)oc2cc(O)cc(O)c12`: the max response is -3.16% (inactive) in test [1], 6.53% (inactive) in test [7], 11.7% (inactive) in test [10] and -9.35% (inactive) in test [11]. Besides, the Potency result in test [2], in [5], in test [6] and in [12] was “inactive” each time. Further, the outcome in [3], in test [4], in test [8] and in test [9] was inactive. In test [13], this molecule showed a parasite growth, % of DMSO control of 80.8%.

`Oc1ccc(-c2nc(-c3ccc(F)cc3)c(-c3ccncc3)[nH]2)cc1`: the Potency in test [14] was 17.3 µM (active). The Potency entry in [2] and in test [5] was “inactive” each time. Besides, the molecule was called inactive in test [3], in [8], in test [9] and in [15]. Also, in test [10], the max response was 19.1% (inactive). The parasite growth, % of DMSO control in test [13] is 37%.

In the case of `Nc1nc(N)c(N=O)c(OCC2CCCCC2)n1`, the Potency result in test [2] and in [5] was “inactive” throughout. Moreover, the molecule was classed as inactive in test [3], in test [4], in test [8], in test [9] and in [15]. Further, the max response in test [10] is 15% (inactive). In [13], the parasite growth, % of DMSO control turned out to be 28%.

Consider `COC(=O)[C@H](Cc1ccccc1)NC(=O)[C@@H](N)CC(=O)O` (H-Asp-Phe-OMe), for which the max response was -1.47% (inactive) and -4.11% (inactive) in [1]; -13.7% (inactive) and 2.98% (inactive) in test [7]; 15.3% (inactive) and 2.54% (inactive) in test [10]; -2.43% (inactive) and -2.64% (inactive) in test [11]. In addition, the result in test [16] and in test [17] was inactive. For the same molecule, the Potency result in [6] and in test [12] was “inactive” each time. In addition, in test [13], the parasite growth, % of DMSO control stood at 88.6%.

Regarding `CC(C)C[C@H](NC(=O)[C@H](Cc1ccccc1)NC(=O)c1cnccn1)B(O)O`, the Potency result in test [14] was “inactive”. Besides, the Potency in test [10] was 118 nM (active) and 316 nM (active). Moreover, in [18], the remaining parasite growth % (stronger effect = lower value) was -0.334%. Besides, the activity, percent of control in test [19] was -0.17%. The remaining proliferation (% of control), lower = more inhibition in test [20] was -0.165%. The parasite growth, % of DMSO control in test [13] was 4.91%.

Turning to `Cc1cccc(C#Cc2ccccc2)n1`, the Potency result in [14] and in test [2] was “inactive” throughout. Further, the molecule was classed as inactive in test [3], in test [4], in [8], in test [9] and in test [15]. The Potency in test [5] is 2.91 µM (active). For the same molecule, the max response in test [10] was 7.87% (inactive). Moreover, in [18], the remaining parasite growth % (stronger effect = lower value) was 106%. Further, in test [19], the activity, percent of control was determined as 85.7%. In addition, the remaining proliferation (% of control), lower = more inhibition in test [20] is 75.6%. The same molecule came in with a parasite growth, % of DMSO control in test [13] of 23.9%.

Regarding `Nc1ccc(S(N)(=O)=O)cc1`, the max response is 3.64% (inactive) in [1], 0.534% (inactive) in test [7], 6.71% (inactive) in [10] and -1.9% (inactive) in test [11]. Besides, the Potency entry in [6] and in test [12] was “inactive” throughout. Further, the result in [17] was inactive. Besides, the parasite growth, % of DMSO control in test [13] turned out to be 105%.
